In PubChem BioAssay (NCI):
Where “and” joins values, the source holds several entries; their conditions need not be identical. Equal entries are not always repeated. Compounds without any hit were thinned out: in the full panel of roughly 83,000, 20% have a hit.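 In brief: 96-well plates, 48 h treatment, single concentration, percent growth endpoint.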 Calls of active or inactive are those of the source. The calls were made as follows: active = growth percent below 10; inactive = the rest.

Tested on: HL-60(TB) leukemia
Test: NCI-60 one-dose screen, 48 h (100 = growth as untreated, 0 = no growth, -100 = all killed)
Conditions: 10 µM unless noted

Row | Compound | growth
1 | CCCC(=O)Oc1ccc(/C(=C(\C)c2ccc(OC)cc2)c2ccc(OCCN3CCCCC3)cc2)cc1 | 89.6% (inactive)
2 | Fc1cccc(CNc2c3ccccc3nc3ccccc23)c1F | 76% (inactive)
3 | CC(=O)OCC1OC(OCC2OC(OC(C)=O)C(OC(C)=O)C(OC(C)=O)C2OC(C)=O)C(OC(C)=O)C(OC(C)=O)C1OC(C)=O (stereo not given) | 115% (inactive)
4 | CN(CC(=O)Nc1nc2ccccc2[nH]1)S(=O)(=O)c1ccc(Cl)cc1 | 90% (inactive)
5 | CC(=O)Nc1ccc(S(N)(=O)=O)cc1 | 101% (inactive)
6 | COC(=O)CCCNc1c(-c2c(O)c(O)cc3c(O)c(-c4c(C)cc5c(-c6nc7ccccn7c6NCCCC(=O)OC)c(O)c(O)cc5c4O)c(C)cc23)nc2ccccn12 | 91.7% (inactive)
7 | CC[C@H](Nc1ncnc2nc[nH]c12)c1nc2cccc(NCc3ccc(C(=O)NO)o3)c2c(=O)n1-c1ccccc1 | 81.4% (inactive)
8 | COc1ccc(-c2[nH]nc(N)c2-c2cc(OC)c(OC)c(OC)c2)cc1 | -34.9% (active)
9 | CCCNC(=S)N/N=C(\C)c1ccccn1 | -8.41% (active)
10 | CCN1CCOC1C(C)C (stereo not given) | 90% (inactive)
11 | Cc1ccc(C2=Nc3c(N)ncnc3NC(c3ccc4c(c3)OCO4)C2)cc1 (stereo not given) | 33.2% (inactive)
12 | CC(C)(C)[Si](C)(C)O[C@H]1C(=O)C=CN2CC=C[C@@H]12 | 89.5% [100 µM] (inactive)
13 | C#Cc1cccc(NC(=O)Nc2ccc(NC(=O)CCl)cc2)c1 | 0.172% [8.25 µM] (active)
14 | CCN(CC)CCOc1ccc(/C=N/Nc2nc3c([nH]2)c(=O)n(C)c(=O)n3C)cc1 | 97.3% (inactive) and 115% (inactive)
15 | CCCCCOC(=O)c1ccc(NC(=O)CNCC(C)C)cc1 | 84.6% (inactive)
16 | CCC1CCC(C)NC1 (stereo not given) | 99.4% (inactive)
17 | Nc1ncnc2nc(Br)[nH]c12 | 90.3% (inactive)
18 | Cc1cccc(C)c1NC(=O)CSC(=S)N1CCCCC1 | 73.2% (inactive)
19 | CC1=NN(c2nc(SCC(=O)Nc3nc4ccc(C)cc4s3)nc(-c3ccccc3)c2C#N)C(=O)C1 | 111% (inactive)
20 | COC(=O)/C=C1\S/C(=N\NS(=O)(=O)c2ccc(C)cc2)N(c2ccccc2)C1=O | 105% (inactive)

Row | Compound | growth
21 | O=C(Nc1cccc(-c2cccc(F)c2)c1)C1CCN(Cc2cccc3cccnc23)CC1 | 28% (inactive)
22 | O=C(O)c1ccccc1Cc1ccc(F)c2ccccc12 | 98.1% (inactive) and 91.1% (inactive)
23 | COc1ccc2c(c1)[nH]c(=O)c1c3cc(OC)c(OC)cc3cn21 | -18.9% (active)
24 | COc1nc2c(cc1S(=O)(=O)c1ccccc1)CCc1c-2cnn1-c1ccccc1Cl | 39.9% (inactive)
25 | Cc1oc2ncnc(Nc3ccccc3)c2c1C(=O)NCCO | 64.9% (inactive)
26 | CCC(=O)Oc1ccc(/C(=C(/C)Cc2cccc(OC)c2)c2ccc(OCCN(C)C)cc2)cc1 | 91.3% (inactive)
27 | COc1ccc2c(c1)C(=O)c1c-2c(OCCN2CCCCC2)nc2ccc(OC)cc12 | 17.1% (inactive)
28 | COc1cc(Nc2c(C#N)cnc3cc(OCCCN4CCN(C)CC4)c(OC)cc23)c(Cl)cc1Cl | 6.54% (active)
29 | Cc1nn(-c2nc3ccccc3[nH]2)c2c1C(c1ccc(OCc3ccc(F)cc3)cc1)CC(=O)N2 (stereo not given) | 75.8% (inactive)
30 | C=C(CN1CCc2c([nH]c3ccccc23)C1)c1ccc(C(=O)Nc2ccon2)cc1 | 99% (inactive)
31 | O=C(Nc1nc2ccccc2s1)c1ccc(F)cc1 | 111% (inactive)
32 | CNC(=O)c1ccc(Nc2ncc(C(F)(F)F)c(NCc3nccnc3N(C)S(C)(=O)=O)n2)cc1 | -32.1% (active)
33 | O=C(c1ccc(Cl)cc1)N1CCN(c2ccnc3cc(Cl)ccc23)CC1 | 102% (inactive)
34 | COC(=O)CNC(=O)C(=O)c1c(O)c(O)c(C(C)C)c2cc(C)c(-c3c(C)cc4c(C(C)C)c(O)c(O)c(C(=O)C(=O)NCC(=O)OC)c4c3O)c(O)c12 | 24.6% (inactive)
35 | c1ccc(-c2nc(N3CCOCC3)c3c4c(sc3n2)CCCCCC4)nc1 | 68.4% (inactive)
36 | COc1cc(-c2cc(-c3nc4ccccc4[nH]3)[nH]n2)cc(OC)c1OC | -22.9% (active)
37 | c1ccc(C(Nc2ccccn2)(c2ccccc2)c2ccccc2)cc1 | 90.4% (inactive)
38 | COc1cc(C2CC(c3cc(OC)c(OCCCOc4ccc(-n5c(/C=C/c6ccccc6)nc6ccccc6c5=O)cc4)c(OC)c3)=NO2)cc(OC)c1OC (stereo not given) | 119% (inactive)
39 | OCC(O)C(O)CC1SCCS1 (stereo not given) | 46% (inactive)
40 | COc1ccc(/C=C2\COc3ccc(O)cc3C2=O)c(OC)c1OC | 12.7% (inactive)
